High-throughput results deposited in PubChem by Johns Hopkins Ion Channel Center.
In the library only some 1.6% were active in any assay of this set; here they are far more common.
KCNQ2 enhance = KCNQ2 (rat) channel potentiation. AID 2239. B-score at 10 µM. O88943. 310,000 compounds, 0.54% hits. CHO-K1 KCNQ2, FluxOR thallium flux fluorescence; hits give high values;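 active = fluorescence ratio B-score at least 3 SD of library B-scores, with initial fluorescence B-score within 3 of them, cut at about 5.3 in these data; same plate scores as AID 2156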;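 also: B-score of peak minus minimum over baseline fluorescence ratio after K+ and Tl+ stimulus; positive B-score means potentiation of KCNQ2 with more thallium influx and brighter signal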
KCNQ2 inh = blocks the rat KCNQ2 potassium channel. CHO-K1 KCNQ2, FluxOR thallium flux, 20 min; hits give low values. O88943. 310,000 compounds, 1.1% hits. B-score at 10 µM;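 active = fluorescence ratio B-score at most minus 3 library SDs, with starting brightness B-score within 2 library SDs, cut at about -5.5 in these data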
Kir21 conf inh = confirmation of mouse Kir2.1 potassium channel inhibitors. shares compounds with KCNQ2 enhance. Kir2.1-expressing cells, FluxOR thallium flux fluorescence; hits give low values. Tl flux remaining, % of negative control (hits give low values), % at 10 µM. 2,300 compounds, 41% hits;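 active = Primary-screen hit whose thallium flux fell at least 3 control SD below untreated wells in both duplicates, with normal baseline fluorescence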;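 also: 0% = blank wells without stimulus and 100% = stimulated no-compound controls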
Target sequence (P35561 whole entry, looked up): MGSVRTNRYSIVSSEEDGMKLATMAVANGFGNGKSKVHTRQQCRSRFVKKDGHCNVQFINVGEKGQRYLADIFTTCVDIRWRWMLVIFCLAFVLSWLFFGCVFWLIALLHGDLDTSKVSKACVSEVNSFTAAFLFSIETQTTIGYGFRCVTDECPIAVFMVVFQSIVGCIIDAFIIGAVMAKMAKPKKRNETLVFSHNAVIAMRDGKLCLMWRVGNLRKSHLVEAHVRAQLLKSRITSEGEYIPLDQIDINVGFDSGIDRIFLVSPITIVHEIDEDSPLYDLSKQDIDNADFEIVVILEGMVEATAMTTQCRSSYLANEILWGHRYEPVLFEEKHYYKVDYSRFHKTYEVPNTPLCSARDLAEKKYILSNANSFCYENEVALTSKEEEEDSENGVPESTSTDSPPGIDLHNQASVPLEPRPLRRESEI
HEK293 ctr = parental HEK293 activity in Kir2.1 inhibitor counter-screen | 2,300 compounds, 19% hits | FluxOR signal as % of negative control (100 = no effect), % at 10 µM | parental HEK293 cells, FluxOR thallium flux fluorescence; 0% = unstimulated blank wells | shares compounds with KCNQ2 enhance | AID 2105;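 active = dye signal at least 3 control SD above or below untreated wells in both duplicates, raw fluorescence within 3, either direction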;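 also: percent is based on the flux ratio of peak minus minimum fluorescence over baseline F0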
CHO-K1 ctr = parental CHO-K1 activity in KCNQ2 potentiator counter-screen; shares compounds with KCNQ2 enhance; parental CHO-K1 cells, FluxOR thallium flux fluorescence; zero = vehicle mean+3SD, 100% = vehicle-minus-blank window; activity increase over 3SD of controls, % at 10 µM; 1,200 compounds, 43% hits;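 active = signal rise of at least 3 SD above the untreated control mean, in both duplicate wells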;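 also: counter screen of KCNQ2 potentiator hits so any rise reflects channel-independent effects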
KCNQ1 sel pot = selectivity of KCNQ2 potentiators: effect on human KCNQ1. activation over 3SD threshold, % at 10 µM. shares compounds with KCNQ2 enhance. CHO KCNQ1 stable, FluxOR thallium flux fluorescence; beyond 3SD, as % of vehicle-control signal. 1,200 compounds, 28% hits;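 active = fluorescence ratio rise of at least 3 SD of vehicle wells above their mean, in both replicate wells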;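 also: 0% = vehicle mean plus 3 SD and 100% = vehicle minus unstimulated blank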
KCNQ2 pot conf = rat KCNQ2 channel potentiator confirmation; shares compounds with KCNQ2 enhance; CHO-KCNQ2 cells, FluxOR thallium flux fluorescence; potentiation, less the hit threshold, % at 10 µM; 1,200 compounds, 68% hits; AID 2287;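 active = fluorescence ratio rising 3 SD or more over the vehicle control mean in both replicates, plus primary screen hit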;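 also: peak minus minimum thallium fluorescence divided by baseline after K/Tl stimulus; 0% = vehicle mean plus 3 SD and 100% = vehicle minus unstimulated blank difference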
Kir2-1 sel = selectivity of KCNQ2 potentiators: effect on mouse Kir2.1; shares compounds with KCNQ2 enhance; HEK293 Kir2.1, FluxOR thallium flux fluorescence; activity over 3SD threshold, % at 10 µM; 1,200 compounds, 2% hits;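 active = fluorescence ratio rise of at least 3 SD above the vehicle-control mean, seen in both replicates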;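 also: 0% = vehicle mean plus 3 SD and 100% = vehicle minus no-stimulus blank window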
KCNQ2 W236L pot = KCNQ2 potentiators acting on retigabine-insensitive rat KCNQ2 W236L mutant. current increase over 3SD of negative controls (%), hits give high values, % at 25 µM. CHO KCNQ2-W236L, automated patch clamp current. AID 2558. shares compounds with KCNQ2 enhance. 940 compounds, 10% hits;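 active = current increase at least 3 SD of the untreated controls above them in both duplicate recordings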
Numbers without * were called inactive; i = inactive; . = no result given.

SMILES	KCNQ2 enhance	KCNQ2 inh	Kir21 conf inh	HEK293 ctr	others
CCOC(=O)C1C(=O)NC(N2CCN(c3ccccc3)CC2)=NC1c1ccccc1 (configuration not stated)	.	i	.	.
COc1c(C)cc(C(=O)C2CCCN(Cc3ccc(Oc4ncccn4)cc3)C2)cc1C (configuration not stated)	.	i	.	.
C/C(=N\Nc1nncc2ccccc12)c1ccc(C(C)(C)C)cc1	5.94*	i	i	i	CHO-K1 ctr=65.2*;KCNQ1 sel pot=-21.4;KCNQ2 pot conf=-32.9;Kir2-1 sel=-40.0
COc1ccc(C)cc1NC(=O)CSc1nnc(COc2ccc(Cl)cc2)n1Cc1ccco1	.	i	.	.
Cc1ccc(C)c(-c2cc(C(=O)Nc3nccs3)c3ccccc3n2)c1	.	i	.	.
Cc1cccc(OCC(=O)NCC(=O)N/N=C/c2cc(Br)cc(Br)c2O)c1	10.4*	i	i	i	CHO-K1 ctr=6.9*;KCNQ1 sel pot=0.7*;KCNQ2 pot conf=-12.4;Kir2-1 sel=-27.4
CNC(=O)c1nnsc1S(=O)c1ccc(Cl)cc1 (configuration not stated)	.	i	65.5%*	65.0%*
Cc1ccccc1Nc1nc(NCc2ccco2)c2ccccc2n1	-6.26	-6.26*	15.5%*	i
CC(C)NCC(O)Cn1c2c(c3ccccc31)CCc1c-2cnn1-c1ccccc1 (configuration not stated)	.	i	54.0%*	i
C=CCc1cc(Cl)ccc1OCCOCCN(C)C	.	i	.	.
CCC(C)NCCOCCOc1ccc(Cl)c2ccccc12 (configuration not stated)	0.24	i	.	.
Cc1c(Br)cc(C(=O)OC2CCN(C)CC2)c(C)c1C	0.45	i	25.0%*	i
Nc1c(Cl)cc(-c2csc(N3CCCC3c3nc4cc(Cl)c(Cl)cc4n3CCCO)n2)cc1Cl (configuration not stated)	.	i	.	.
CC(NCCS(=O)(=O)c1ccc(Cl)cc1)c1cccc(Cl)c1 (configuration not stated)	0.87	i	33.5%*	i
N=c1n(CCOc2ccccc2)c2ccccc2n1CCN1CCOCC1	1.27	i	.	.
CCOC(=O)c1c(C)[nH]c(C(=O)N/N=C/c2cc([N+](=O)[O-])ccc2O)c1C	2.2	i	.	.
CCCN1C(=O)/C(=C/c2ccco2)SC1=Nc1ccc(OC)cc1	.	i	.	.
Cc1c(CCOC(=O)c2ccccc2)sc[n+]1CC(=O)c1ccc(Br)cc1	.	i	.	.
CN(Cc1ccc(F)cc1)C(=O)C(c1ccccc1)c1ccccc1	.	i	.	.
CC(C)COc1ccc(-c2nnc(-c3ccco3)o2)cc1	0.09	i	.	.
Fc1ccc2c(c1)C(c1ccncc1)=NNC(c1ccc(Br)cc1)=N2	0.4	i	.	.
COc1ccc(/C=C2\SC(=S)N(N3CCOCC3)C2=O)c(OC)c1	.	i	.	.
CCN=c1scc(-c2ccc(F)cc2)n1/N=C/c1ccccn1	0.94	i	.	.
O=C(CC12CC3CC(CC(C3)C1)C2)Nc1c(F)cccc1F	9.96*	i	i	i	CHO-K1 ctr=-6.5;KCNQ1 sel pot=-25.2;KCNQ2 pot conf=33.1*;Kir2-1 sel=-25.9;KCNQ2 W236L pot=i
COc1ccc(C(=O)Nc2ccc(NC(=O)c3ccco3)c(Cl)c2)cc1OC	1.01	i	.	.
SMILES	KCNQ2 enhance	KCNQ2 inh	Kir21 conf inh	HEK293 ctr	others
COc1cccc(OCc2cc(C(=O)NCCN3CCCCC3CO)no2)c1 (configuration not stated)	0.27	i	.	.
COc1ccccc1/C=C(\NC(=O)c1ccccc1)C(=O)NCc1ccco1	0.73	i	i	i
CCOC(=O)c1sc2ncnc(NCC(c3cccs3)N(C)C)c2c1C (configuration not stated)	7.72*	i	i	252.5%*	CHO-K1 ctr=-8.2;KCNQ1 sel pot=0.2*;KCNQ2 pot conf=32.5*;Kir2-1 sel=-28.9;KCNQ2 W236L pot=i
Cc1cccn2c(=O)nc(SCC(=O)Nc3cccc4ccccc34)nc12	0.01	i	.	.
O=C(Cc1ccc(Cl)cc1)N1CCN(C(=O)c2ccco2)CC1	.	i	.	.
COC(=O)Nc1c(-c2ccccc2)nc2ccc(Cl)cn12	.	i	.	.
COc1ccc2nc(NNC(=O)c3cc(=O)c4ccccc4o3)sc2c1	13.1*	i	i	i	CHO-K1 ctr=-14.1;KCNQ1 sel pot=-7.9;KCNQ2 pot conf=-23.5;Kir2-1 sel=-21.1
Cc1ccc(/C=C2/NC(=O)N(Cc3ccccc3F)C2=O)s1	.	i	.	.
CCOc1ccccc1NC(=O)c1nc(S(=O)(=O)Cc2cccc(C)c2)ncc1Cl	0.76	i	.	.
CCC(=O)N(C)CCc1cc2c(c(OC)c1/C=N/Nc1ccc(C(=O)O)cc1)OCO2	.	i	.	.
O=C(CCc1ccc(Oc2cc([N+](=O)[O-])cc([N+](=O)[O-])c2)cc1)Nc1cccc(Cl)c1	.	i	.	.
CCN(CCNC(=O)C1CCN(S(=O)(=O)c2cccc3cccnc23)CC1)c1ccccc1	1.2	i	.	.
Cc1cc(C)c(Cn2c3ccccc3c3cnn(CC(=O)NCc4ccccn4)c(=O)c32)c(C)c1	13.5*	i	i	i	CHO-K1 ctr=-40.5;KCNQ1 sel pot=-14.0;KCNQ2 pot conf=8.7*;Kir2-1 sel=-12.4;KCNQ2 W236L pot=i
CC1(C)Cc2c(c(N3CCOCC3)nc3snc(NC(=O)c4ccccc4)c23)CO1	8.64*	i	i	i	CHO-K1 ctr=-13.2;KCNQ1 sel pot=-15.1;KCNQ2 pot conf=27.7*;Kir2-1 sel=-18.5;KCNQ2 W236L pot=i
O=C(NC(=S)NCc1ccc(-c2nc3ccccc3s2)cc1)c1ccco1	0.1	i	.	.
Cc1cc(Cl)c(S(=O)(=O)N2CCN(c3ccc(F)cc3)CC2)cc1OCC(=O)NC1CCCCC1	16.3*	i	i	i	CHO-K1 ctr=52.7*;KCNQ1 sel pot=-11.4;KCNQ2 pot conf=60.3*;Kir2-1 sel=-39.4;KCNQ2 W236L pot=i
Cc1cc(NS(=O)(=O)c2ccc(NC(=O)/C=C/c3c(F)cccc3Cl)cc2)nc(C)n1	2.15	i	.	.
CC1=NN(C(N)=S)C(=O)C1N=Nc1ccc(Cl)cc1Cl (configuration not stated)	12.5*	i	i	i	CHO-K1 ctr=-7.5;KCNQ1 sel pot=-16.5;KCNQ2 pot conf=-3.9;Kir2-1 sel=-30.3;KCNQ2 W236L pot=i
COc1ccccc1C(=O)NNC(=O)C(=O)Nc1ccc(C)cc1	21.7*	i	i	416.5%*	CHO-K1 ctr=-20.6;KCNQ1 sel pot=24.6*;KCNQ2 pot conf=46.9*;Kir2-1 sel=-16.8;KCNQ2 W236L pot=i
CCCOc1ccc(C(=O)NC2CCSc3ccccc32)cc1 (configuration not stated)	.	i	.	.
CC1c2ccsc2CCN1S(=O)(=O)c1ccccc1 (configuration not stated)	0.51	i	52.5%*	i
O=C(Nc1cc(Cl)ccc1N1CCOCC1)c1cc2ccccc2o1	.	i	.	.
CS(=O)(=O)N(Cc1ccccc1)c1ccc(C(=O)Nc2ccc(C(N)=O)cc2)cc1	.	i	i	i
O=C(NN1C(=O)C2C3C=CC(C3)C2C1=O)c1ccncc1 (configuration not stated)	0.29	i	.	.
O=C(NCc1ccc2c(c1)OCO2)c1ccc(CN2CCc3ccccc3C2)cc1	.	i	.	.
CC(C)(C)c1ccccc1OCC(=O)Nc1ccccc1C(=O)NCc1cccnc1	2.29	i	77.0%*	i
Cc1ccc2[nH]c(=O)c(CN(Cc3ccccc3)C(=S)NCCCN(C)C)cc2c1	.	i	.	.
O=C(c1ccco1)N1CCN(c2nc3ccsc3c(=O)s2)CC1	2.61	i	.	.
